Assay results published in PubChem BioAssay (EPA / NIEHS).
Several values for one entry are separate records, joined by “and”; a condition that tells them apart may be missing. Identical values can stand only once. More than one record can exist for a structure, and the calls need not agree. Activity calls are given as the source filed them. The calls were made as follows: active = hit-call score of the fitted dose curve at least 0.9, where 1 is the maximum; inactive = score below 0.9.

How the values were obtained:
TTR (gene 7276) = assay: CCTE_GLTED_hTTR_0.125uM: CCTE's human Transthyretin (hTTR) Inhibition Assay, with 0.125uM TTR, Great Lakes Toxicology and Ecology Division (GLTED) Lab (AID 2284431);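 also: hits lower the fluorescence signal relative to DMSO baseline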
Procedure, shortened: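 Cell-free displacement of the fluorescent probe ANSA from human TTR (0.125uM) after 2 h incubation with test chemical. Fluorescence read at 380 nm excitation/475 nm emission; loss of signal fitted relative to DMSO baseline.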

[1] = CCTE_Padilla_ZF_Score.Swim_bladder: CCTE's 144 Hour Post-fertilization zebrafish Assay Score for Swim Bladder Malformation, Padilla Lab (AID 2284408)
Procedure, shortened: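 Swim bladder inflation scored at 6 dpf by two blinded observers under a stereo microscope. Exposure ran from 6–8 hpf in sealed wells of 10% Hanks' at 26C, with rinsing at 5 dpf; DMSO served as baseline.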

[2] = CCTE_Padilla_ZF_Score.Position: CCTE's 144 Hour Post-fertilization zebrafish Assay Score for Position, Padilla Lab (AID 2284409)
Procedure, shortened: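 Wild-type zebrafish embryos (with chorions) exposed singly from 6–8 hpf in sealed wells of Hanks' solution at 26C, rinsed at 5 dpf. At 6 dpf, blinded assessors scored abnormal water-column position by brightfield stereomicroscopy, relative to DMSO.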

[3] = CCTE_Padilla_ZF_Score.Living: CCTE's 144 Hour Post-fertilization zebrafish Assay Score for Viability, Padilla Lab (AID 2284410);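 also: larval death at 6 dpf judged by absent heartbeat or coagulation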
Procedure, shortened: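 Mortality at 6 dpf, judged as absent heartbeat or coagulation by two blinded observers, after sealed static exposure beginning at 6–8 hpf at 26C. Larvae were rinsed free of chemical at 5 dpf, and activity was fitted relative to DMSO.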

[4] = CCTE_Padilla_ZF_Score.General: CCTE's 144 Hour Post-fertilization zebrafish Assay Score for General Malformation, Padilla Lab (AID 2284411)
Procedure, shortened: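 Malformation, death and hatching were scored at 6 dpf by two blinded observers under a stereo microscope. Embryos were dosed singly from 6-8 hpf in sealed plates of 10% Hanks' at 26C and rinsed on 5 dpf; DMSO baseline.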

[5] = CCTE_Padilla_ZF_Score.Tail: CCTE's 144 Hour Post-fertilization zebrafish Assay Score for Tail Malformation, Padilla Lab (AID 2284414)
Procedure, shortened: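 Tail malformations were scored at 6 dpf by two blinded assessors under a stereo microscope. Chorionated embryos had been exposed from 6-8 hpf in sealed wells of 10% Hanks' at 26 C, then rinsed free of chemical at 5 dpf.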

[6] = CCTE_Padilla_ZF_Score.Blood_pooling: CCTE's 144 Hour Post-fertilization zebrafish Assay Score for Blood Pooling, Padilla Lab (AID 2284415)
Procedure, shortened: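 Blood pooling was scored at 6 dpf under a stereo microscope by two blinded assessors, fitted upward against DMSO. Single embryos were dosed at 6–8 hpf in 10% Hanks', kept sealed at 26C (14:10 h cycle) and rinsed at 5 dpf.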

[7] = CCTE_Padilla_ZF_Score.Any: CCTE's 144 Hour Post-fertilization zebrafish Assay Score for Any Mortality or Malformation, Padilla Lab (AID 2284416)
Procedure, shortened: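 Wild-type zebrafish embryos with chorions, one per well in 10% Hanks' from 6–8 hpf, dosed in sealed plates at 26 C, 14:10 h light:dark; rinsed at 5 dpf; blinded scoring at 6 dpf for death or malformation, versus DMSO.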

With `O=C(O)CCCOc1ccc(Cl)cc1Cl` the AC50 (TTR (gene 7276)) was 2.54 µM (active).
In the case of `O=C(O)COc1ccc(Cl)cc1Cl`, the AC50 (TTR (gene 7276)) is reported as 8.12 µM (active) and 10.7 µM (active).
For `O=C(O)C(F)(F)C(F)(F)C(F)(F)C(F)(F)C(F)(F)C(F)(F)C(F)(F)F`, the outcome [1] was “inactive”, the outcome [2] was “inactive” and the outcome [3] was “inactive”. For the same compound, the outcome [4] was “inactive”, the outcome [5] was “inactive” and the outcome [6] was “inactive”. The AC50 [7] was 2.43 µM (active) and 81.8 µM (active), the outcome [7] was “inactive” and the AC50 (TTR (gene 7276)) was 159 nM (active) and 82.9 nM (active).
In the case of `C#CCN1C(=O)COc2cc(F)c(N3C(=O)C4=C(CCCC4)C3=O)cc21`, the AC50 (TTR (gene 7276)) is reported as 13.3 µM (active).
In the case of `COP(=S)(OC)Oc1ccc([N+](=O)[O-])cc1`, the AC50 (TTR (gene 7276)) is reported as 21.3 µM (active).
With `O=S(=O)(O)C(F)(F)C(F)(F)C(F)(F)C(F)(F)C(F)(F)C(F)(F)C(F)(F)C(F)(F)F` the AC50 [1] was 8.69 µM (active) and 3.21 µM (active), the AC50 [2] was 8.18 µM (active) and 3.91 µM (active) and the AC50 [3] was 10.7 µM (active) and 21.1 µM (active). The AC50 [4] was 8.72 µM (active) and 4.84 µM (active), the AC50 [5] was 8.73 µM (active) and 32.7 µM (active) and the AC50 [6] was 10 µM (active). For the same compound, the outcome [6] was “inactive”, the AC50 [7] was 8.52 µM (active) and 3.26 µM (active) and the AC50 (TTR (gene 7276)) was 115 nM (active) and 159 nM (active).
With `Oc1cc(Cl)ccc1Oc1ccc(Cl)cc1Cl` the AC50 (TTR (gene 7276)) was 0.219 µM (active).
For `ClC1C(Cl)C(Cl)C(Cl)C(Cl)C1Cl` (configuration not stated), the AC50 [4] was 8.89 µM (active).
For `CCCN(CCC)c1c([N+](=O)[O-])cc(C(F)(F)F)cc1[N+](=O)[O-]`, the AC50 (TTR (gene 7276)) was 26.1 µM (active).
For `Oc1ccc(Cl)cc1Cc1ccccc1`, the AC50 (TTR (gene 7276)) was 0.455 µM (active).
In the case of `COP(=S)(OC)Oc1ccc(SC)c(C)c1`, the AC50 (TTR (gene 7276)) is reported as 6.11 µM (active).
